Some test systems named below: HCT-15 colon; HT29 colon; SNB-75 CNS; SNB-19 CNS; U251 CNS; PC-3 prostate; SK-MEL-5 melanoma; UACC-62 melanoma; LOX IMVI melanoma; SK-MEL-28 melanoma; SK-MEL-2 melanoma; EKVX NSCLC; SN12C renal; UO-31 renal; TK-10 renal; ACHN renal; CAKI-1 renal; A498 renal; CCRF-CEM leukemia; MOLT-4 leukemia.
Holding throughout (assay): NCI-60 one-dose screen, 48 h (100 = growth as untreated, 0 = no growth, -100 = all killed)
What all share (conditions): 10 µM unless noted

Compounds without any hit were thinned out: in the full panel of roughly 83,000, 20% have a hit.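 Negative percent growth values reflect cell death: -40 means 40% of the cells present at the start died, and -100 means all died.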 A number with no mark means an inactive call. Active and inactive are the calls of the source. How the source made its calls: active means growth percent below 10; inactive means the rest.

For `Cc1ccc(NC2=C(Cl)C(=O)c3nc(C)ccc3C2=O)c(C)c1`, the growth was -57.7% (active) in the test on HCT-15 colon; 80.5% in the test on HT29 colon; 87.9% with SNB-75 CNS; 30.5% in the test with SNB-19 CNS; 22.6% in the test with U251 CNS; 22.6% with PC-3 prostate. The growth was -50.2% (active) in the test with SK-MEL-5 melanoma; 18.5% with UACC-62 melanoma; -29.2% (active) with LOX IMVI melanoma; 30.9% in the test on SK-MEL-28 melanoma; 4.04% (active) in the test with SK-MEL-2 melanoma; 49.1% in the test with EKVX NSCLC. Also, the growth is -69.1% (active) in the test with SN12C renal; -13% (active) in the test with UO-31 renal; 126% in the test on TK-10 renal; -24.7% (active) in the test with ACHN renal; 85.5% with CAKI-1 renal; 60.5% in the test on A498 renal. Moreover, the growth is 1.19% (active) with CCRF-CEM leukemia and 1.38% (active) with MOLT-4 leukemia.

Turning to `CN1CCN(Cc2ccc(NC(=O)c3cncc(C#Cc4cnc5ccc(OC6CCOCC6)nn45)c3)cc2C(F)(F)F)CC1`, the growth in the test on HCT-15 colon is -66.4% (active); in the test with HT29 colon, -68% (active); in the test on SNB-75 CNS, -84.9% (active); with SNB-19 CNS, -84% (active); in the test on U251 CNS, -82.8% (active); with PC-3 prostate it was -49.7% (active). For the same compound, the growth in the test on SK-MEL-5 melanoma was -95.6% (active); in the test with UACC-62 melanoma, -70.5% (active); with LOX IMVI melanoma it was -93% (active); with SK-MEL-28 melanoma, -82.5% (active); with SK-MEL-2 melanoma, -90.8% (active); in the test with EKVX NSCLC, -73.8% (active). Besides, the growth is -78.8% (active) with SN12C renal; -92.3% (active) in the test on UO-31 renal; -89.6% (active) in the test on TK-10 renal; -100% (active) with ACHN renal; -97% (active) with CAKI-1 renal; -92.5% (active) with A498 renal. The growth in the test with CCRF-CEM leukemia was 0.551% (active); with MOLT-4 leukemia, 3.74% (active).

In the case of `COc1cc2cc(Oc3ccc(NC(=O)Nc4ccc(F)c(C(F)(F)F)c4)cc3)c(C)nc2cc1OCCN(C)C`, the growth with HCT-15 colon is 29.2%; in the test with HT29 colon, 66.5%; in the test with SNB-75 CNS, 98.8%; in the test on SNB-19 CNS it was 99.8%; in the test on U251 CNS, 100%; in the test with PC-3 prostate, 92%. Further, the growth in the test on SK-MEL-5 melanoma is 90.9%; in the test with UACC-62 melanoma, 106%; with LOX IMVI melanoma it was 54%; in the test with SK-MEL-28 melanoma, 81%; in the test with SK-MEL-2 melanoma it was 115%; in the test with EKVX NSCLC, 97.6%. The growth in the test with SN12C renal is 96.4%; in the test with UO-31 renal it was 86.6%; with TK-10 renal, 106%; in the test on ACHN renal, 106%; in the test on CAKI-1 renal, 85.1%; with A498 renal, 93.6%. In addition, the growth in the test with CCRF-CEM leukemia was 15.8%; in the test with MOLT-4 leukemia, 89.5%.

For `CC(=O)c1cc(C(=O)N2c3ccccc3Sc3ccccc32)n2c1ccc1ccccc12`, the growth with HCT-15 colon was 41.6%; in the test on HT29 colon, 30%; in the test on SNB-75 CNS, 38.7%; in the test on SNB-19 CNS, 57.8%; in the test with U251 CNS, 48.6%; in the test on PC-3 prostate, 46.1%. In addition, the growth in the test with SK-MEL-5 melanoma is 44.1%; in the test with UACC-62 melanoma, 33.9%; in the test with LOX IMVI melanoma it was 58.9%; with SK-MEL-28 melanoma, 61.1%; in the test on SK-MEL-2 melanoma, 38.3%; in the test on EKVX NSCLC it was 78.4%. Moreover, the growth was 86.7% in the test with SN12C renal; 64.6% in the test on UO-31 renal; 107% in the test on TK-10 renal; 50.1% in the test on ACHN renal; 46.8% in the test on CAKI-1 renal; 30.1% in the test on A498 renal. For the same compound, the growth was 35.9% in the test on CCRF-CEM leukemia and 54.7% in the test on MOLT-4 leukemia.

As to `N/C(=N\C(N)=N\c1nc2ccccc2s1)c1ccc(Cl)cc1`, the growth was 37.1% in the test with HCT-15 colon; 98.4% in the test on HT29 colon; 99.1% in the test on SNB-75 CNS; 84% with SNB-19 CNS; 26.8% with U251 CNS; 43.9% with PC-3 prostate. Besides, the growth in the test on SK-MEL-5 melanoma was 99.7%; in the test with UACC-62 melanoma, 81.9%; in the test on LOX IMVI melanoma it was 20.8%; with SK-MEL-28 melanoma, 95.5%; in the test on SK-MEL-2 melanoma it was 96.8%; in the test on EKVX NSCLC, 59.8%. Moreover, the growth was 61.1% with SN12C renal; 73.1% in the test with UO-31 renal; 132% in the test on TK-10 renal; 62.1% with ACHN renal; 65.1% in the test with CAKI-1 renal; 74.7% in the test with A498 renal. Besides, the growth with CCRF-CEM leukemia is 57.9%; in the test with MOLT-4 leukemia, 74%.

As for `O=C(CCCCCCNC(=O)c1csc(Br)n1)NO`, the growth in the test with HCT-15 colon was 60.5%; in the test with HT29 colon, 17.2%; with SNB-75 CNS it was 19.4%; with SNB-19 CNS, 59.7%; with U251 CNS it was 49.3%; in the test with PC-3 prostate, 47.4%. In addition, the growth is 17.7% in the test with SK-MEL-5 melanoma; 14.4% with UACC-62 melanoma; 13.8% in the test with LOX IMVI melanoma; 29.3% in the test on SK-MEL-28 melanoma; 57.3% in the test on SK-MEL-2 melanoma; 53.3% in the test on EKVX NSCLC. Also, the growth with SN12C renal is 73.4%; with UO-31 renal, 22.7%; in the test on TK-10 renal, -3.87% (active); in the test with ACHN renal it was 13.9%; in the test on CAKI-1 renal, 21%; in the test on A498 renal it was -4.04% (active). For the same compound, the growth was 16.1% in the test on CCRF-CEM leukemia and 17.4% in the test with MOLT-4 leukemia.

Regarding `COc1ccc2[nH]cc(/C=N/Nc3ccnc4cc(Cl)ccc34)c2c1`, the growth in the test with HCT-15 colon is -88.1% (active); in the test with HT29 colon it was -42.3% (active); in the test on SNB-75 CNS it was -94.1% (active); in the test on SNB-19 CNS, -100% (active); with U251 CNS, -83.3% (active); with PC-3 prostate it was -86.4% (active). The growth is -100% (active) in the test on SK-MEL-5 melanoma; -98.3% (active) with UACC-62 melanoma; -92.7% (active) with LOX IMVI melanoma; -100% (active) in the test with SK-MEL-28 melanoma; -83.6% (active) in the test on SK-MEL-2 melanoma; -96.5% (active) in the test on EKVX NSCLC. In addition, the growth was -100% (active) with SN12C renal; -100% (active) in the test with UO-31 renal; -96.5% (active) in the test with TK-10 renal; -100% (active) in the test with ACHN renal; -99.9% (active) in the test with CAKI-1 renal; -98.6% (active) with A498 renal. In addition, the values for the growth in the test on CCRF-CEM leukemia and with MOLT-4 leukemia were -42.8% (active) and -48.4% (active), respectively.
